Measured values from PubChem BioAssay (NCATS).
Where “and” joins values, the source holds several entries; their conditions need not be identical. Identical values can stand only once. Results filed as inconclusive are left out. Where a structure was tested more than once in an assay, its records may differ in their call. Calls of active or inactive are those of the source. The call rests on the fitted dose curve; in most records, active means well fitted curve in the direction sought with a large enough effect; inconclusive means small, poorly fitted or top-dose-only effect, or another doubt; inactive means no such curve, though single readings can be large; an effect the other way counts as inactive or inconclusive.

How the values were obtained:
[1] = tested on: CRL-7250; test: Cytotoxic Profiling of Annotated Libraries Using Quantitative High-Throughput Screening (AID 1296008); conditions: Five cell lines viability, CellTiter-Glo ATP luminescence, 48-72 h; max response: stronger effect = lower value; further: nearly all actives have a fitted effect of over 60% in size; further: potency means the concentration at half of the fitted maximal effect; on max response: on the % scale 0 is the no-effect control and ±100 the full control effect
Summary of the method: (§1)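 Cells exposed to compounds for 48 or 72 hr at 37 degrees Celsius. Viability read as ATP-coupled luminescence with CellTiter-Glo after 10 min at room temperature.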

[2] = tested on: HEK293; test: as above; conditions: Five cell lines viability, CellTiter-Glo ATP luminescence, 48-72 h; max response: stronger effect = lower value
Summary of the method: as §1

[3] = tested on: HaCat; test: as above; conditions: Five cell lines viability, CellTiter-Glo ATP luminescence, 48-72 h; max response: stronger effect = lower value
Summary of the method: as §1

[4] = tested on: KB-3-1; test: as above; conditions: Five cell lines viability, CellTiter-Glo ATP luminescence, 48-72 h; max response: stronger effect = lower value
Summary of the method: as §1

[5] = tested on: NIH3T3; test: as above; conditions: Five cell lines viability, CellTiter-Glo ATP luminescence, 48-72 h; max response: stronger effect = lower value
Summary of the method: as §1

[6] = tested on: HACAT; test: qHTS assay to identify novel small-molecules to repurpose for Merkel cell carcinoma treatment (AID 1296009); conditions: MCC and control cell lines, CellTiter-Glo viability, 72 h; at 44.8 µM (top of the series) unless noted; further: nearly all actives have a fitted effect of over 60% in size; further: potency means the concentration at half of the fitted maximal effect
Summary of the method: (§2)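 Cells were treated for 72 hr at 37 degree celsius with compounds in 8- or 11-point dose response. Viability was read by CellTiter-Glo luminescence, normalized to no-cell (cytotoxicity) and DMSO controls.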

[7] = tested on: HEK293T; test: as above; conditions: MCC and control cell lines, CellTiter-Glo viability, 72 h; at 44.8 µM (top of the series) unless noted
Summary of the method: as §2

[8] = tested on: MCC-13; test: as above; conditions: MCC and control cell lines, CellTiter-Glo viability, 72 h; series mostly up to 46 µM
Summary of the method: as §2

[9] = tested on: MCC-26; test: as above; conditions: MCC and control cell lines, CellTiter-Glo viability, 72 h; series mostly up to 46 µM
Summary of the method: as §2

[10] = tested on: MKL-1; test: as above; conditions: MCC and control cell lines, CellTiter-Glo viability, 72 h; series mostly up to 46 µM
Summary of the method: as §2

[11] = tested on: MKL-2; test: as above; conditions: MCC and control cell lines, CellTiter-Glo viability, 72 h; series mostly up to 46 µM
Summary of the method: as §2

[12] = tested on: NIH3T3; test: as above; conditions: MCC and control cell lines, CellTiter-Glo viability, 72 h; at 44.8 µM (top of the series) unless noted
Summary of the method: as §2

[13] = tested on: UISO; test: as above; conditions: MCC and control cell lines, CellTiter-Glo viability, 72 h; series mostly up to 46 µM
Summary of the method: as §2

[14] = tested on: WaGa; test: as above; conditions: MCC and control cell lines, CellTiter-Glo viability, 72 h; series mostly up to 46 µM
Summary of the method: as §2

[15] = tested on: C33A; test: Primary qHTS to identify gynecologic anti-cancer compounds using libraries of approved drugs and bioactive compounds (AID 1345084); conditions: Gynecologic cancer cell panel viability, ATPlite luminescence, 48 h; series mostly up to 57.5 µM; further: on the % scale 0 is the no-effect control and ±100 the full control effect; nearly all actives have a fitted effect of over 55% in size
Summary of the method: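 Cells, 1,000 per well, were allowed to settle for 16 h at 37 C before compound addition. Five concentrations were tested for 48 h, and viability was read by ATPlite luminescence after 15 min at room temperature.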

[16] = tested on: SC27B; test: qHTS profiling for inhibitors of Plasmodium falciparum proliferation (AID 504749); further: nearly all actives have a fitted effect of over 60% in size; further: potency means the concentration at half of the fitted maximal effect; conditions: P. falciparum in erythrocytes, SYBR Green DNA, 72 h; series mostly up to 28.7 µM
Summary of the method: (§3)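 P. falciparum-infected erythrocytes (0.3% parasitemia, 2.5% hematocrit) incubated with compound 72 h at 37 C, 5% CO2. Parasite DNA detected by SYBR Green after lysis, overnight at room temperature; normalised to 0.29 uM artemisinin and DMSO.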

[17] = tested on: TAB109; test: as above; conditions: P. falciparum in erythrocytes, SYBR Green DNA, 72 h; series mostly up to 28.7 µM
Summary of the method: as §3

[18] = tested on: TAB113; test: as above; conditions: P. falciparum in erythrocytes, SYBR Green DNA, 72 h; series mostly up to 28.7 µM
Summary of the method: as §3

[19] = tested on: TAB165; test: as above; conditions: P. falciparum in erythrocytes, SYBR Green DNA, 72 h; series mostly up to 28.7 µM
Summary of the method: as §3

[20] = tested on: W2; test: as above; conditions: P. falciparum in erythrocytes, SYBR Green DNA, 72 h; series mostly up to 28.7 µM
Summary of the method: as §3

CC(=O)Nc1ccc(O)cc1
inactive: max response [1] -5.95% | outcome [1] | max response [2] 1.48% | outcome [2] | max response [3] -8.57% | outcome [3] | max response [4] 23.8% and 2.6% | max response [5] -5.84% | outcome [5] | outcome [6] | outcome [7] | Potency [8] | Potency [9] | Potency [10] | Potency [11] | outcome [12] | Potency [13] | Potency [14] | Potency [15]

COc1cc(C(C)=O)ccc1OCCCN1CCC(c2noc3cc(F)ccc23)CC1
inactive: max response [1] -1.04% | outcome [1] | max response [2] -12.6% | outcome [3] | outcome [4] | max response [5] -2.71% | outcome [5] | outcome [6] | Potency [8] | Potency [9] | Potency [10] | outcome [12] | Potency [13] | Potency [14] | Potency [15]

Cc1nc(-c2ccc(OCC(C)C)c(C#N)c2)sc1C(=O)O
inactive: max response [1] 2.28% | outcome [1] | max response [2] -1.16% and -8.21% | max response [3] 0.712% | outcome [3] | max response [4] 3.2% | max response [5] 4.8% | outcome [5] | outcome [6] | Potency [8] | Potency [9] | Potency [10] | Potency [11] | outcome [12] | Potency [13] | Potency [14] | Potency [15]

Cc1cccc(CN2CCN(C(c3ccccc3)c3ccc(Cl)cc3)CC2)c1 (stereo not given)
inactive: max response [1] -2.17% | outcome [1] | outcome [3] | max response [4] 8.45% and -5.16% | max response [5] 3.98% and 1.14% | outcome [6] | Potency [8] | Potency [10] | Potency [11] | Potency [13] | Potency [14] | Potency [15]

CN(C)C(=O)COC(=O)Cc1ccc(OC(=O)c2ccc(N=C(N)N)cc2)cc1
inactive: Potency [16] | Potency [17] | Potency [18] | Potency [19] | Potency [20] | outcome [1] | max response [2] 2.71% | outcome [2] | max response [3] 3.28% | outcome [3] | max response [4] 4.33% and 2.16% | max response [5] 2.87% | outcome [5] | outcome [6] | outcome [7] | Potency [8] | Potency [9] | Potency [10] | Potency [11] | outcome [12] | Potency [13] | Potency [14] | Potency [15]

O=C(O)CCNC(=O)c1ccc(N=Nc2ccc(O)c(C(=O)O)c2)cc1
inactive: Potency [16] | Potency [17] | Potency [18] | Potency [19] | Potency [20] | max response [1] -3.32% | outcome [1] | max response [2] -9.94% and 3.93% | max response [3] -13.4% | outcome [3] | outcome [5] | outcome [6] | Potency [8] | Potency [10] | Potency [11] | outcome [12] | Potency [13] | Potency [14] | Potency [15]

CC1=C(C)C(=O)C(C(CCCCCC(=O)O)c2ccccc2)=C(C)C1=O (stereo not given)
inactive: Potency [17] | Potency [18] | max response [1] 0.243% | max response [2] -12.9% | outcome [2] | max response [3] -5.06% | outcome [3] | max response [4] 6.39% | max response [5] 2.25% | outcome [5] | outcome [6] | outcome [7] | Potency [8] | Potency [10] | outcome [12] | Potency [13] | Potency [14] | Potency [15]
23.7 µM (active) and inactive: Potency [11]
active: Potency [1] 5.31 µM

COc1cc2nc(N3CCN(C(=O)C4CCCO4)CC3)nc(N)c2cc1OC (stereo not given)
inactive: max response [1] -10.4% | outcome [1] | max response [2] -14.3% and 0.884% | max response [3] 3.43% and -0.464% | max response [4] -10.1% and 5.78% | max response [5] -4.15% and -2.16% | Potency [8] | Potency [9] | Potency [10] | Potency [11] | Potency [13] | Potency [14] | Potency [15]

CN(c1nccc(=O)[nH]1)C1CCN(c2nc3ccccc3n2Cc2ccc(F)cc2)CC1
active: Potency [20] 12 µM
inactive: Potency [16] | Potency [18] | Potency [19] | max response [1] -35.3% and -24.5% | outcome [1] | max response [2] -109% and 0.851% and -12.1% | max response [3] 0.328% | outcome [3] | max response [4] 1.53% | outcome [4] | max response [5] 0.52% and 4.28% | outcome [5] | outcome [6] | Potency [8] | Potency [9] | Potency [10] | Potency [11] | outcome [12] | Potency [13] | Potency [14] | Potency [15]

Cc1ccc(C)c(OCCCC(C)(C)C(=O)O)c1
inactive: Potency [16] | Potency [17] | Potency [18] | Potency [19] | Potency [20] | max response [1] -2.44% | outcome [1] | max response [2] 4.9% and 0.17% | max response [3] 3.97% | outcome [3] | max response [4] 8.09% and 8.97% | max response [5] -1.31% and 0.244% | outcome [6] | Potency [8] | Potency [9] | Potency [10] | Potency [11] | Potency [13] | Potency [14] | Potency [15]
